# Measured values: PubChem BioAssay AID2716 (Broad Institute, 2010)
# About 3,300 (1%) of roughly 320,000 compounds were called active.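 Rule for the calls: active = every valid replicate shows activation above 250% relative to neutral control wells; inactive = the rest, any valid replicate at or below 250%.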 The full list was thinned out, with actives kept by preference.
# Experiment: yeast Mot1-301 growth rescue at high temperature, primary screen, SUMOylation pathway inhibitor project, S. cerevisiae, ATP luminescence, 38.5C (AID 2716);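 note: OY570 slx delta 5 strain wells were the positive control but not used for scaling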
# Conditions: S. cerevisiae Mot1-301 growth rescue, at 18.8 µM, stronger effect = higher value, percent above DMSO median, 100 means doubled
row,Compound,growth rescue
1,O=C(Cn1ccc2cc(S(=O)(=O)N3CCCC3)ccc21)NCc1ccccc1,-15.1% (inactive)
2,Cc1cc(Nc2ccc(C(=O)N3CCCCC3)cc2)c2cccc(C)c2n1,397% (inactive)
3,CCCCc1cc(=O)oc2cc(C)cc(OCc3nn[nH]n3)c12,64.1% (inactive)
4,COc1ccc(C(=O)OCC(=O)c2ccc(C)c(S(=O)(=O)N3CCOCC3)c2)cc1OC,625% (active)
5,O=Cc1ccc(Oc2cccc(C(F)(F)F)c2)nc1,554% (active)
6,Cc1ccc(N2C(=O)CC(Sc3ncn[nH]3)C2=O)cc1 (centres undefined),287% (active)
7,Cc1cn(C2C=CC(CO)O2)c(=O)[nH]c1=O (centres undefined),-3.98% (inactive)
8,COc1ccc(C(=O)N/N=C2\CCS(=O)(=O)c3ccc(F)cc32)cc1OC,-16.6% (inactive)
9,CC(=O)N1CCN(S(=O)(=O)c2c(F)cc(F)c(Cl)c2F)CC1,9.01% (inactive)
10,COc1cc(OC)cc(C(=O)Nc2nnc(SCC(=O)NCC3CCCO3)s2)c1 (centres undefined),-5.99% (inactive)
11,O=C(O)CC(CC(=O)N1CCOCC1)c1ccccc1 (centres undefined),-13.1% (inactive)
12,CC(C)C[C@H](NC(=O)Nc1cccc(C(F)(F)F)c1)C(=O)O,-3.86% (inactive)
13,Cn1c(C(=O)NCCCN2CCN(c3cccc(Cl)c3)CC2)cc2c(=O)n(C)c3ccccc3c21,-12.4% (inactive)
14,Cc1nn(Cc2ccccc2)c(C)c1NS(=O)(=O)c1ccccc1,0.754% (inactive)
15,O=C(NCCc1ccc(Cl)cc1)C1CCCN1C(=O)NCc1ccccc1 (centres undefined),-4.04% (inactive)
16,C=C(Cl)COC(=O)C1C2C=CC(C2)C1C(=O)O (centres undefined),885% (active)
17,CO/N=C(/CS(=O)(=O)c1ccc(Br)cc1)c1ccc(OC)cc1,-7.59% (inactive)
18,COC(=O)/C=C\C(=O)Nc1cccc([N+](=O)[O-])c1,362% (active)
19,Cc1ccc(S(=O)(=O)N(C)C)cc1NC(=O)COC(=O)c1c(C)noc1C,358% (active)
20,CCN(CC)c1ccc(C(=O)OCC(=O)c2ccco2)cc1,-12.1% (inactive)
21,COc1ccc(N2CCN(C3CC(=O)N(c4ccc5c(c4)OCCO5)C3=O)CC2)cc1 (centres undefined),21.5% (inactive)
22,CCC(C)(C)NC(=O)C(c1cccc(OC)c1OC)N(CC(C)C)C(=O)CCC(=O)Nc1cc(C)on1 (centres undefined),13.1% (inactive)
23,COc1ccccc1NC(=O)COc1ccc(C(=O)OCC(=O)N(C(C)C)C(C)C)cc1OC,38.2% (inactive)

row,Compound,growth rescue
1,Cc1c(NC(=O)c2c([N+](=O)[O-])cnn2C)c(=O)n(-c2ccccc2)n1C,0.562% (inactive)
2,Cc1cc(C)c(S(=O)(=O)Nc2c(C)n(C)n(-c3ccccc3)c2=O)cc1[N+](=O)[O-],-5.42% (inactive)
3,Cc1ccc(N2C(=O)C3N=NN(CC(=O)N4N=C(c5cccc6ccccc56)CC4c4ccccc4)C3C2=O)cc1 (centres undefined),376% (active)
4,Cc1ccc(N(C(=O)c2ccc(S(=O)(=O)N(C)C)cc2)C2C=CS(=O)(=O)C2)cc1 (centres undefined),-4.36% (inactive)
5,COc1ccccc1/C=C/C(=O)NC1CC2CCC1C2 (centres undefined),-19.4% (inactive)
6,CCN(CC)C(=O)CSc1nnc(CNc2ccc(F)cc2)n1Cc1ccco1,543% (active)
7,O=C(c1ccccc1)N1CCN(C(=O)c2cc3nc(-c4ccccc4)cc(C(F)(F)F)n3n2)CC1,-13.8% (inactive)
8,CSc1ncnc2sc(C)c(C)c12,-17.7% (inactive)
9,O=C(c1ccc(F)cc1)c1c[nH]c(C(=O)NCc2cccnc2)c1,-16% (inactive)
10,Fc1ccccc1-c1cc2cc3c(cc2cn1)OCO3,579% (active)
11,O=C(c1cc(Cl)cc(Cl)c1)N1CCC(=O)N(C(COCc2ccccc2)Cc2ccccc2)CC1 (centres undefined),-7.87% (inactive)
12,CCc1nccn1S(=O)(=O)c1cccc([N+](=O)[O-])c1,1.13% (inactive)
13,Cc1ccc(-c2nc(COC(=O)c3c(C)noc3C)cs2)cc1,0.699% (inactive)
14,S=C(c1ccc(-c2ccccc2)o1)N1CCCCC1,32.2% (inactive)
15,CCCc1cc(=O)oc2c(C)c(OCC(=O)N3CCC(C(=O)O)CC3)ccc12,10.4% (inactive)
16,CCc1ccccc1NC(=O)CN(C)S(=O)(=O)c1ccc2c(c1)c(=O)n(C)c(=O)n2C,30% (inactive)
17,COCC(=O)Nc1cc(C(=O)OC)cc(C(=O)OC)c1,10% (inactive)
18,COc1ccccc1CCNC(=O)C(=O)NCCC1CCCCN1S(=O)(=O)c1cccs1 (centres undefined),-12.1% (inactive)
19,Cc1ccc2[nH]c(=O)c(CC(=O)O)c(-c3ccccc3)c2c1,-1.66% (inactive)
20,CC(C)(C)c1ccc(C(=O)NNC(=O)Cc2ccccc2)cc1,10.6% (inactive)
21,COc1cccc(/C=C(/CC(=O)Nc2ccc(N3CCOCC3)cc2)c2nc3ccccc3s2)c1,766% (active)
22,O=C(NCCc1ccco1)c1ccc(OCc2cn3ccccc3n2)cc1,-7.98% (inactive)
23,COc1ccc(N2CCN(C(=O)c3ccccc3NC(=O)C3=C(C)OCCS3)CC2)cc1,46.6% (inactive)

row,Compound,growth rescue
1,Cc1ccc(OCCC(=O)Nc2ccc(S(=O)(=O)Nc3nccs3)cc2)cc1,-18.7% (inactive)
2,CCCCNS(=O)(=O)c1ccc(S(=O)(=O)n2cnc3ccccc32)cc1,-2.08% (inactive)
3,CCC(C)[C@H]1COCCS(=O)(=O)N1Cc1ccc(C)cc1 (some centres undefined),881% (active)
4,Cc1cc(C)n(CCC(=O)N2CCN(S(=O)(=O)c3ccc(C)c(C)c3)CC2)n1,315% (active)
5,CCN(CC)C(=O)CSC(Nc1cccc(F)c1)=C(C#N)C#N,643% (active)
6,Cc1ccc(NC(=O)N2CCC(O)(c3cccnc3)CC2)cc1,356% (active)
7,CCOc1cc(/C=N/NC(=O)c2cc(-c3ccccc3)nc3ccccc23)ccc1O,15.1% (inactive)
8,O=C(O)Cn1c(Cc2ccccc2)nc2ccccc21,-4.16% (inactive)
9,Cc1onc(-c2ccccc2Cl)c1C(=O)OCc1nnc(-c2ccccc2)o1,0.31% (inactive)
10,C=Cc1ccc(C(=O)N2CCCC(CCC(=O)N3CCN(c4ccccn4)CC3)C2)cc1 (centres undefined),-28.8% (inactive)
11,Cc1cccc(C)c1NC(=O)N1CC(C)OC(C)C1 (centres undefined),-5.77% (inactive)
12,CCC(C)(C)NC(=O)C(c1ccc(OC)cc1)N(C(=O)CCC(=O)Nc1cc(C)on1)c1ccc(OC)cc1OC (centres undefined),-19.3% (inactive)
13,Cc1cccc(NC(=O)CN2CCN(C(=O)C3CCN(C(=O)/C=C/c4ccccc4)CC3)CC2)c1C,-7.86% (inactive)
14,COc1ccc(CNS(=O)(=O)c2ccc(NC(=O)N3CCCCC3)cc2)cc1,1.4% (inactive)
15,Cc1nc2sc(C(c3ccco3)N3CCC4(CC3)OCCO4)c(O)n2n1 (centres undefined),-10% (inactive)
16,CC(=O)c1ccc(NC(=O)CSc2nc3ccccc3c(=O)n2CCCN2CCOCC2)cc1,-18.7% (inactive)
17,C#CCOCCOCCOCCNc1nc(N2CCN(C(=O)[C@H](CCC(=O)O)n3cc(CN)nn3)CC2)nc(N2CCN(C(=O)[C@H](CCC(=O)O)n3cc(CN)nn3)CC2)n1,-22.6% (inactive)
18,O=S(=O)(NCC1OCCc2ccccc21)c1ccccc1 (centres undefined),-12.3% (inactive)
19,CCCNC(=O)CCn1cc(-c2ccc(OC)cc2)nc1CCN,-5.76% (inactive)
20,COc1ccc(NC(=O)CSc2ccc(-c3ccco3)nn2)c(OC)c1,-3.7% (inactive)
21,O=C(NN1C(=O)C2C3C=CC(C3)C2C1=O)c1ccco1 (centres undefined),-6.66% (inactive)
22,COc1ccc(OC)c2c(N)c(C#N)c(C(F)(F)C(F)(F)F)nc12,790% (active)
23,Cc1cc(C)c(S(=O)(=O)NCC2CCC(C(=O)NCc3ccc4c(c3)OCO4)CC2)c(C)c1 (centres undefined),33.6% (inactive)

row,Compound,growth rescue
1,CC1(C)SC2C(NC(=O)COc3ccccc3)C(=O)N2C1C(=O)O (centres undefined),3.56% (inactive)
2,O=C(NC1CCCCC1)c1ccc2c(=O)n(CC3CCCO3)c(=O)[nH]c2c1 (centres undefined),2310% (active)
3,O=C(COC(=O)c1ccc(N2CCCC2=O)cc1)c1ccc(OC(F)F)cc1,-26.3% (inactive)
4,Cc1nc2ccc(C(=O)N(C)CC3CCCN(CCc4ccc(Cl)cc4)C3)cc2[nH]1 (centres undefined),3.97% (inactive)
5,CC1Sc2ccc(C(=O)NCc3ccccc3Cl)cc2NC1=O (centres undefined),-10.2% (inactive)
6,O=C(Nc1ccccc1)Nc1ccc(C(F)(F)F)cn1,-19.3% (inactive)
7,Cc1c(Cl)cccc1NC(=O)CCC(=O)N/N=C/c1ccco1,2.23% (inactive)
8,COC(=O)c1sccc1NC(=O)CC1C(=O)NCCN1C(=O)Nc1ccc(F)cc1F (centres undefined),848% (active)
9,COC(=O)c1ccc(COc2cc([N+](=O)[O-])cc3cccnc23)cc1,-14.7% (inactive)
10,O=C1CC2(CCN(C(=O)COc3ccc(F)cc3)CC2)Oc2ccccc21,269% (active)
11,Cc1ccc2c(c1)C(O)(CC(=O)c1cccnc1)C(=O)N2 (centres undefined),1220% (active)
12,O=C(CN1C(=O)NC2(CCCC2)C1=O)Nc1ccc(F)c(F)c1F,-3.83% (inactive)
13,CCC1(CC)NC(=O)N(CC(=O)OCC(=O)Nc2ccc(C(F)(F)F)cc2)C1=O,154% (inactive)
14,O=C(OCC(=O)N1CCc2ccccc21)C1CCCN1S(=O)(=O)c1ccc(Cl)cc1 (centres undefined),4.88% (inactive)
15,CN(NC(=O)c1ccccc1)c1nc2ccccc2nc1C(F)(F)F,29.8% (inactive)
16,CCOC(=O)C1CCN(C(=O)c2cccc(S(=O)(=O)N(CC)c3ccccc3)c2)CC1,-7.37% (inactive)
17,Cc1ccc(NC(=O)COC(=O)CN2CCCCCC2=O)c(C)c1,2.83% (inactive)
18,Cc1cccc(N(CC(=O)Nc2ccc(-c3nc4ccc(C)cc4s3)cc2)S(C)(=O)=O)c1,-4.14% (inactive)
19,C/C(CC(O)(/C=N/O)c1ccccc1)=N\O (centres undefined),0.714% (inactive)
20,Cc1cc(Br)ccc1NC(=O)c1sc2ncn(CC(=O)N3CCN(c4ccccn4)CC3)c(=O)c2c1C,-24.4% (inactive)
